Bioassay records as filed in PubChem BioAssay.
Nrf2 activator = qHTS of Nrf2 Activators; actives 0.31% (n = 410,000); AID 624171, 2012; Potency, µM (doses to about 46.1 µM), inactives show at the top dose activation, hits mostly activators; AREc32 ARE-luciferase reporter (MCF7-derived line), luminescence, 24 h; further: % of control where 0% means no effect; nearly all actives have a fitted effect of over 65% in size
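AREc32_Fluc, 1000 cells/well, OPTI-MEM + 5% FBS, o/n 37 deg C 5% CO2; 23 nL cpd by pin tool, 24 hr; Steady-Glo 30 min RT, luminescence.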
Nrf2 block = Nrf2 qHTS screen for inhibitors. A549 ARE-Fluc reporter, luciferase luminescence, 18-24 h. Potency, µM (top dose mostly 46 µM), inactives show top-dose activity change, negative = inhibition, most hits filed as inhibitors. actives 2.1% (n = 360,000); further: on the % scale 0 is the no-effect control and ±100 the full control effect; nearly all actives have a fitted effect of over 60% in size
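Quantitative HTS in A549 cells stably bearing an antioxidant response element-firefly luciferase construct. Inhibition of Nrf2-driven transcription was scored by luminescence after 18-24 h of compound exposure at 37 °C.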
GALK inh = qHTS Assay for Inhibitors of Human Galactokinase (GALK) | actives 0.007% (n = 270,000) | AID 1868, 2009 | P51570 | Purified GALK, Kinase-Glo residual ATP luminescence | Potency, µM (highest dose often 57.5 µM), for the others: at the top dose activity change, negative = inhibition, usual class: inhibitors; further: on the % scale 0 is the no-effect control and ±100 the full control effect
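Luminescence from leftover ATP (Ultra-Glo luciferase/luciferin) served as read-out after a 1 h room-temperature reaction of 5 nM GALK with 35 uM ATP and 100 uM galactose.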
TrxR1 inh = qHTS Assay for Inhibitors of Mammalian Selenoprotein Thioredoxin Reductase 1 (TrxR1): qHTS; actives 1% (n = 390,000); recombinant rTrxR1, NADPH fluorescence consumption, selenite substrate; AID 588453, 2011; Potency, µM (series often up to 114 µM), for the others: at the top dose activity change, negative = inhibition, most hits filed as inhibitors; Thioredoxin reductase 1, cytoplasmic (Rattus norvegicus), O89049; further: on the % scale 0 is the no-effect control and ±100 the full control effect; nearly all actives have a fitted effect of over 65% in size
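Rat TrxR1 (90 nM in the dispensed reagent) was pre-reduced with 400 uM NADPH for 5 min at room temperature, then incubated with compound for 15 min. After 400 uM selenite was added, NADPH fluorescence (Ex 340/Em 450 nm) was followed for 8 min.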
TrxR1 substrate = qHTS Assay for Substrates of Mammalian Selenoprotein Thioredoxin Reductase 1 (TrxR1): qHTS; Thioredoxin reductase 1, cytoplasmic (Rattus norvegicus), O89049; AID 588456, 2011; purified TrxR1 substrate turnover, NADPH consumption readout; Potency, µM (titrated, usually from 114 µM), for inactives: at the top dose activity change, negative = substrate turnover; actives 0.01% (n = 390,000); further: on the % scale 0 is the no-effect control and ±100 the full control effect; nearly all actives have a fitted effect of over 50% in size
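Rat TrxR1, dispensed at 90 nM, was prereduced with 400 uM NADPH (final) for 5 min at ~22 deg C, then incubated with compound 15 min before 400 uM selenite. A first-read NADPH fluorescence drop versus no-compound background flagged substrates.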
A549 tox-1 = Nrf2 qHTS screen for inhibitors: counterscreen for cytotoxicity. A549 ARE-Fluc cells, CellTiter-Fluor viability, 18-24 h. Potency, µM (top dose mostly 46 µM), without a hit: top-dose activity change, negative = cytotoxicity, most hits filed as inhibitors. AID 504648, 2011. actives 0.16% (n = 390,000); further: on the % scale 0 is the no-effect control and ±100 the full control effect
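A549 ARE_Fluc cells in 5% FBS OPTI-MEM were exposed to compounds in concentration-response for 18-24 h at 37 deg C. Viability was read by CellTiter-Fluor fluorescence (Ex 405/Em 525) after 30 min, before the luciferase read.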
FLuc enzyme inh = Nrf2 qHTS screen for inhibitors: Purified Fluc Biochemical Counterscreen for Hit Validation; shares compounds with Nrf2 block; purified firefly luciferase, luminescence inhibition; Potency, µM (highest dose often 57.5 µM), for the others: at the highest dose activity change, negative = inhibition, usual class: inhibitors; actives 4% (n = 1,400); further: on the % scale 0 is the no-effect control and ±100 the full control effect; nearly all actives have a fitted effect of over 65% in size
Target sequence (P08659 whole entry, looked up): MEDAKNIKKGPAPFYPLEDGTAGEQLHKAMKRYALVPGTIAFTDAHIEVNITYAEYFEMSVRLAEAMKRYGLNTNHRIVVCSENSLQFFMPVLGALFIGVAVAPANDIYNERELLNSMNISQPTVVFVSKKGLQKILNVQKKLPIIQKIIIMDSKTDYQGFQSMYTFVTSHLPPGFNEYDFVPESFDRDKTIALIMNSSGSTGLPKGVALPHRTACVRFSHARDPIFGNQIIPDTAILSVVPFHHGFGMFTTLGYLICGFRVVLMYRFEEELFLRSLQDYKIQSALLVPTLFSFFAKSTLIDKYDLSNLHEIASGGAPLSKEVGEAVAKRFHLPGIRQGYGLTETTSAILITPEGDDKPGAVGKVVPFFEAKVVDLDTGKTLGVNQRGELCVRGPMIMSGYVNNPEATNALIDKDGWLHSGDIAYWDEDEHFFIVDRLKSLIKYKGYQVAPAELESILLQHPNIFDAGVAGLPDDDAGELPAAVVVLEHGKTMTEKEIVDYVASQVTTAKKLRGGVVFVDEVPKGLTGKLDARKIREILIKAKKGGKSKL
A549 tox-2 = Nrf2 qHTS screen for inhibitors: A549 ARE-Fluc Cytotoxicity Counterscreen for Hit Validation. Potency, µM (top dose mostly 46.1 µM), without a hit: at the top dose activity change, negative = cytotoxicity, usual class: inhibitors. shares compounds with Nrf2 block. A549 ARE-Fluc cells, cytotoxicity counterscreen. actives 2% (n = 1,400);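 further: cells exposed to compounds for 18 to 24 hours; on the % scale 0 is the no-effect control and ±100 the full control effect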
ARE-Fluc inh = Nrf2 qHTS screen for inhibitors: Nrf2 A549 ARE-Fluc Confirmation Assay for Hit Validation; shares compounds with Nrf2 block; A549 ARE-firefly luciferase reporter, luminescence; Potency, µM (top dose mostly 46.1 µM), for the others: at the top dose activity change, negative = inhibition, usual class: inhibitors; actives 74% (n = 1,400); further: on the % scale 0 is the no-effect control and ±100 the full control effect; nearly all actives have a fitted effect of over 65% in size
The depositor's hits bear a star; ? = inconclusive; . = no result shown; ! = not active in a repeat; [ ] = dose if it differs, or a comment. Shown are actives, neighbours in structure and some others; about 3% of the full set was active somewhere. The call rests on the fitted dose curve; in most records, active means well fitted curve in the direction sought with a large enough effect; inconclusive means small, poorly fitted or top-dose-only effect, or another doubt; inactive means no such curve, though single readings can be large; an effect the other way counts as inactive or inconclusive. Potency means the concentration at half of the fitted maximal effect.

SMILES	Nrf2 activator	Nrf2 block	GALK inh	TrxR1 inh	TrxR1 substrate	A549 tox-1	FLuc enzyme inh	A549 tox-2	ARE-Fluc inh
O=C1N=C(N2CCC(Cc3ccccc3)CC2)S/C1=C/c1cn[nH]c1-c1ccccc1	0%	?	-1%	-5%	-3%	-15%	-1%	-6%	?
O=S(=O)(c1ccc(Br)cc1)N1CCN(c2nc(-c3ccccc3)nc3ccccc23)CC1	.	20%	.	22%	8%	-3%	.	.	.
O=C1c2cccc(OCC(=O)N3CCCc4ccccc43)c2CCN1Cc1ccc(F)cc1	1%	-24%	2%	19%[57.1 µM]	7%[57.1 µM]	-2%	.	.	.
COc1cccc(CNC(=O)CCn2c(=O)c3cccn3c3cccnc32)c1	?	1.2µM*!	8%	-27%	-15%	1%	-2%	-3%	7%
O=S(=O)(c1ccc2c(c1)OCCO2)N1CCN(c2ncnc3sccc23)CC1	9%	2.3µM*	8%	9%	0%	-29%	0%	2%	.
O=C(CSc1nnc(Cn2nnc3ccccc32)o1)Nc1cccc(Cl)c1	0%	15%	-1%	3%[57.1 µM]	-5%[57.1 µM]	-9%	.	.	.
CCn1c(SCC(=O)Nc2cccc(OC)c2)nc2ccccc2c1=O	6%	8.2µM*	-7%	19%	9%	-10%	-4%	0%	38%
Nc1nc(SCc2ccccc2)c2[nH]cnc2n1	4%	-19%	.	4%	-4%	-5%	.	.	.
COc1ccc(N2CCN(c3ncnc4onc(-c5ccc(F)cc5)c34)CC2)cc1	1%	-4%	.	27%	0%	4%	.	.	.
O=C(Nc1cccc(S(=O)(=O)NC2=NCCCCC2)c1)c1cc(-c2ccncc2)nc2ccccc12	0%	-5%	-1%	9%[57.1 µM]	-6%	-3%	.	.	.
COc1ccc(Nc2nc(N3CCCC3)nc3ccccc23)c(OC)c1	23%	?	-4%	-15%	-2%	18µM*	.	.	.
CC[C@H](C)[C@@H](C(=O)NCCCCCCCCCCC(=O)N1CCN(C(=O)OC(C)(C)C)CC1)n1cc(CCCCCNC(=O)OC(C)(C)C)nn1	5%	5.8µM*	.	-1%	-11%	-6%	-3%	-10%	7.3µM*
Cc1cccc(-c2nn(-c3ccccc3)cc2CNCCO)c1	.	-3%	.	1%	21%	2%	.	.	.
Cc1noc(C)c1COC(=O)c1ccccc1Oc1ccccc1	0%	-10%	0%	-17%	-14%	10%	.	.	.
CCCCn1c(CN2CCN(c3ccccc3)CC2)nc2c1c(=O)n(C)c(=O)n2C	0%	4.1µM*	0%	37%[57.1 µM]	12%[57.1 µM]	?	2%	-12%	15µM*
O=C(O)c1cc(O)c2c(c1)[C@@H]([C@H]1c3cc(C(=O)O)cc(O)c3C(=O)c3c(O[C@@H]4O[C@H](CO)[C@@H](O)[C@H](O)[C@H]4O)cccc31)c1cccc(OC3O[C@H](CO)[C@@H](O)[C@H](O)[C@H]3O)c1C2=O (some centres not stated)	-1%	-18%	.	5%	-3%	-9%	.	.	.
COc1ccc(-c2onc(C)c2C)cc1S(=O)(=O)NC1CCCCC1	3%	-21%	.	11%[57.1 µM]	4%[57.1 µM]	-1%	.	.	.
O=c1[nH]c(SCc2c(F)cccc2Cl)nc2c1CCCC2	3%	-30%	.	20%	4%	-6%	.	.	.
C[C@H]1C[C@H]2[C@@H]3CCC4=CC(=O)C=C[C@]4(C)[C@@]3(Cl)[C@@H](O)C[C@]2(C)[C@@]1(O)C(=O)CO	1%	0.015µM*	-3%	15%	0%	-23%	3%	-10%	0.015µM*
O=C(Oc1ccc(N(Cc2cccs2)C2=NS(=O)(=O)c3ccccc32)cc1)c1ccccc1Cl	-1%	1µM*	0%	?	-10%	-5%	-2%	-1%	3.7µM*
FC(F)(F)c1cccc(Nc2nc3nonc3nc2Nc2ccc(Cl)cc2)c1	-3%	0.58µM*	.	23%	0%	2.9µM*	?	4.6µM*	1µM*
CC(=O)N1CCCC1c1nc2ccccc2n1Cc1ccccc1C (configuration not stated)	1%	3.3µM*	.	-4%	-9%	?	1%	-7%	18%
Cc1ccccc1NC1=C(Cl)C(=O)OC1OC(=O)c1ccccc1C (configuration not stated)	?	1.6µM*	0%	2%[57.1 µM]	-3%[57.1 µM]	?	-4%	-2%	?
CCOc1ccc(CNC(=O)c2cc3c(s2)-c2ccccc2OC3)cc1	0%	-20%	.	29%	155%	5%	.	.	.
Cc1csc(C)[n+]1CCC1CCCCC1	.	.	.	18%	1%	.	4%	-8%	15µM*
SMILES	Nrf2 activator	Nrf2 block	GALK inh	TrxR1 inh	TrxR1 substrate	A549 tox-1	FLuc enzyme inh	A549 tox-2	ARE-Fluc inh
Cc1nc2c(-c3ccccc3)c(C)[nH]n2c(=O)c1Cc1ccc(Br)cc1	-1%	8.2µM*	.	-3%	-4%[11.4 µM]	?	-2%	?	3.3µM*
CN(Cc1cccs1)c1ncnc2ccc(-c3ccc4c(c3)OCO4)cc12	.	13%	.	.	.	8%	.	.	.
O=C(/C(C=Nc1ccc(Br)cc1)=C(/O)c1ccco1)C(F)(F)F	29%	?	-4%	-20%	-16%	-6%	.	.	.
O=[N+]([O-])c1cc(Cl)cc2c1nc(NCCO)c1ccccc12	8.9µM*	1.3µM*	-7%	-6%	-8%	?	-1%	?	0.73µM*
CCC(c1nnnn1Cc1ccccc1)N(Cc1ccccc1)Cc1cc2cc(C)ccc2[nH]c1=O (configuration not stated)	.	4.1µM*	.	0%	-1%	?	0%	-28%	?
c1ccc(CNc2nc(-c3ccccc3)nc3ccccc23)cc1	0%[9.22 µM]	?	1%	32%	4%	-17%	.	.	.
